{"source": "the supplement of paper PMC6555819", "data": [{"test_system": "VDR:RXRa (NR concentration 270 nM, RXRa partner concentration 90 nM)", "experiment": "PBM binding z-score (relative to random genomic background probes); higher = stronger binding; sequences stand for … in GC…GCGATTGACAGCGTAGAATGAAGG", "method": "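Protein-binding microarray (Agilent 4x180K custom design, double-stranded 60-nt probes: 5' GC cap, 34-nt variable region, 24-nt constant primer region; full probe sequence given). Purified or IVT nuclear receptor:RXRα heterodimers (3:1 NR:RXRα, mostly 270:90 nM) or homodimers were incubated for 1 h in PBS with 2% milk and no ligand, then detected with Alexa488 antibodies. Fluorescence from o1-orientation probes (~5 replicates averaged) was converted to z-scores against 500 random hg19 background probes. Variable regions are seed direct-repeat (DR0–DR5) sites, all their single-nucleotide variants and half-site ablations.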", "values": [{"sequence": "TCGAGTAGCTTAGGGGCATTCAGAATGGCGTCGA", "PBM binding z-score": -0.202}, {"sequence": "TAGCCTAGGTGATTCAGGGGCCAGTATAGAAAGC", "PBM binding z-score": -0.381}, {"sequence": "CTAGAAAGGTCGGTTGAGGTGAGTATACGGATAA", "PBM binding z-score": 2.4}, {"sequence": "CGTCCAAGGTCATTGCTAGGTCAGTGAAAGCATT", "PBM binding z-score": 5.53}, {"sequence": "CGACCTAGGTCATTGACAGGACAGTGAATAGTAA", "PBM binding z-score": 2.97}, {"sequence": "CATACAGGGTCAGCTAGGCCAGAGGAGGGACGGC", "PBM binding z-score": 3.53}, {"sequence": "ACTATTAGTGGACTTAGGGCAACCGATACGACGC", "PBM binding z-score": 0.119}, {"sequence": "GCGACTGGGGCATCAGCAGGTCACCATAACTTAA", "PBM binding z-score": 1.75}, {"sequence": "ACAGATAGGTGATGAAGGTAACTCAGGCTATCAT", "PBM binding z-score": 0.219}, {"sequence": "TGAATGAGGTTAAAGATCAGGGTACGTGGCGTCG", "PBM binding z-score": 2.38}, {"sequence": "ACTTACGGGTCAACGAGGATATAGCACGCGTATA", "PBM binding z-score": 6.51}, {"sequence": "GCGACTCGGGCAAAGCAGGTTACCATAAGGTTGG", "PBM binding z-score": -0.491}, {"sequence": "TGTCAAAGTGCAAAGGTAACGTAAGTATCCACAC", "PBM binding z-score": 1.59}, {"sequence": "ACTTACGGGTCAACGAGGTTATAGCACGCGTATA", "PBM binding z-score": 7.63}, {"sequence": "GCTAGCAGGCCCTTTGGGTCACTCAATGACGGGC", "PBM binding z-score": -0.206}, {"sequence": "ACTAGCAGGCCATGTTTGGGTCACTCAAACAAAG", "PBM binding z-score": 0.631}, {"sequence": "TCAGACAGGTGAAGTTAACTCAGGTACGCAGTCG", "PBM binding z-score": 0.573}, {"sequence": "CCTACTGGGCCAAAGGTCATCGATTCCAATGCTC", "PBM binding z-score": 4.53}, {"sequence": "TAGCCTAGGTCATGGGGCCAGTATAGTACGCATC", "PBM binding z-score": 2.69}, {"sequence": "AGAATGAGGTTACCAAAGATCATGGAAACGCTTG", "PBM binding z-score": 1.79}, {"sequence": "CCTGCTAGGTCAATGGTCAGCTTAAGCAGCTCGC", "PBM binding z-score": 1.03}, {"sequence": "AGAATGAGGTTATAGGTAGATCAGGGAAGAAAGT", "PBM binding z-score": 1.44}, {"sequence": "GCATATAGGGAATACAAGGTGAAAGTCCGATTGT", "PBM binding z-score": 0.0593}, {"sequence": "TCAGACAGGCGAAGGTAACTCAGGTACGCAGTCG", "PBM binding z-score": 0.498}, {"sequence": "CCAGACAGGTGAAAGGTAATTCAGTCTGGTACGC", "PBM binding z-score": 0.632}, {"sequence": "TAGCCTAGGTGATGCGGGCCAGTATAGTGTCGGC", "PBM binding z-score": -0.796}, {"sequence": "TCTCGGAGGACACGAAAGTCAGAGCTTTCCAGAG", "PBM binding z-score": -0.402}, {"sequence": "TCGAGTAGGTTACCAATGGGGCATACAGCTTTCT", "PBM binding z-score": 0.221}, {"sequence": "CTACCAAGGTGAACAAGGTAGTTGATTACTATTC", "PBM binding z-score": 1.45}, {"sequence": "GCTAGCAGGCCATTTGCGTCACTCAATGACGGGC", "PBM binding z-score": -0.801}, {"sequence": "ATCCCTAGGTAAGACTCAGTTCAGTGAAGAACGC", "PBM binding z-score": 1.05}, {"sequence": "CCTATTAGTTGACCATACGGGCAACCGAAGCTCG", "PBM binding z-score": 0.598}, {"sequence": "TCATATAGGTAATACAGGTGACAGTCGGCATCTA", "PBM binding z-score": 0.922}, {"sequence": "CGAACTAGGTCATCCAGGACAGTGATTACATTGA", "PBM binding z-score": 4.57}, {"sequence": "ATCTCTAGGTAAGACTCAGTTCAGTGAAGAACGC", "PBM binding z-score": 0.833}, {"sequence": "CCTGACGGGTCACTGACAGGTTATAGCATTTGGA", "PBM binding z-score": 2.94}, {"sequence": "AGAAAGAGGGCACGCTGAGTTGATAGCAGAGTAG", "PBM binding z-score": 2.39}, {"sequence": "CCTACTGAGCCAAAGGTCATTGATTCCAATGCTC", "PBM binding z-score": 4.81}, {"sequence": "ATCGAAAGGTCGATGAGGTGAGTATACACCGTTT", "PBM binding z-score": 5.2}, {"sequence": "TCTATTAGTTGAAGGGCAAGCGACGAGTCCGTTT", "PBM binding z-score": 0.979}]}]}
